NALP3 yeast inh: NALP3 inhibition in yeast; Yeast reconstituted NLRP3/ASC/caspase-1, beta-gal luminescence, 24 h; inhibition, % at 10 µM; 330,000 tested, 0.39% active;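 active = inhibition of 50% or more; inactive = inhibition below 50%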
PfHsp90 yeast 2: reduces growth (ATP signal) of yeast expressing P. falciparum Hsp90. S. cerevisiae expressing PfHsp90, BacTiter-Glo ATP, 48 h; yeast lacking PDR1 and PDR3 efflux regulators. inhibition, % at 9.4 µM. 310,000 tested, 0.32% active. AID 504621;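 active = every replicate shows inhibition above about 80%, whatever the replicate mean, limit read from the data; inconclusive = mean inhibition reaches the set limit but some replicate falls short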
tim10-1 inh: inhibits growth of tim10-1 mutant yeast | S. cerevisiae tim10-1 ts strain growth, BacTiter-Glo, 24 h | inhibition, % at 20 µM | 330,000 tested, 2.2% active | AID 463190;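 active = inhibition of at least 40%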;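 note: mutant grown at 25 °C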
tim23-1 inh: inhibits growth of tim23-1 mutant yeast. AID 463212. 330,000 tested, 1.3% active. inhibition, % at 20 µM. S. cerevisiae tim23-1 growth, BacTiter-Glo luminescence, 24 h;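 active = growth inhibition of the mutant yeast at or above 50%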;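 note: temperature-sensitive mutant grown at 25 °C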
SKKanGAS inh: SKKanGAS growth inhibition; 300,000 tested, 1.3% active; S. pyogenes SKKanGAS, kanamycin growth, BacTiter-Glo, 6 h; inhibition, % at 7.5 µM;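 active = mean replicate score, as percent of positive control median, at least 50; inconclusive = mean below 50 but one replicate at or above 50; inactive = mean and every replicate below 50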;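 note: strain carries kanamycin resistance gene driven by streptokinase promoter and grows in 40 µg/ml kanamycin; loss of luminescence reflects streptokinase promoter inhibition or plain growth inhibition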
TIM10 inh: growth inhibitors of TIM10 yeast strain; S. cerevisiae TIM10 strain growth, BacTiter-Glo luminescence, 24 h; 330,000 tested, 1.4% active; AID 463195; inhibition, % at 10 µM;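 active = inhibition of 40% or more at the single tested concentration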;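 note: wild-type TIM10 isogenic control strain grown at permissive 25 °C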
tim10-1 confirm: tim10-1 yeast growth inhibition, confirmed. AID 463213. 7,400 tested, 56% active. S. cerevisiae tim10-1 ts strain growth, BacTiter-Glo, 24 h. inhibition, % at 20 µM. shares compounds with tim10-1 inh;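 active = inhibition of yeast growth at or above a set limit in either of two repeat tests at 20 µM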;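 note: tim10-1 mutant grown at permissive 25 °C to find synthetic lethal compounds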
TIM10 conf: confirmation of TIM10 yeast growth inhibitors | shares compounds with TIM10 inh | S. cerevisiae tim10 strain growth, BacTiter-Glo luminescence, 24 h | 4,600 tested, 63% active | inhibition, % at 10 µM;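 active = inhibition of yeast growth at or above a set limit in either of two replicates at 10 µM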; note: this counterscreen used the strain with wild-type TIM10
tim23-1 conf: tim23-1 yeast growth inhibition, confirmed; 4,400 tested, 83% active; inhibition, % at 20 µM; shares compounds with tim23-1 inh; S. cerevisiae tim23-1 growth, BacTiter-Glo luminescence, 24 h;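 active = inhibition above about 39% in either of two replicate wells at 20 µM, limit read from the data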;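 note: temperature-sensitive tim23-1 mutant grown at 25 °C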
A number is an active result. Rows were chosen to be rich in hits. Some 4.6% of all compounds tested hit in one or more screens of this group.

Results for Cc1cccc(N2CCN(c3nc4ccccc4n4cnnc34)CC2)c1C ?
NALP3 yeast inh: inactive; PfHsp90 yeast 2: inactive; tim10-1 inh: 70; tim23-1 inh: 64; SKKanGAS inh: inactive; TIM10 inh: 53; tim10-1 confirm: inactive; TIM10 conf: 42; tim23-1 conf: 72

Results for NC(=S)N/N=C/c1ccccc1 ?
NALP3 yeast inh: inactive; PfHsp90 yeast 2: inactive; tim10-1 inh: inactive; tim23-1 inh: inactive; SKKanGAS inh: inactive; TIM10 inh: inactive

How did CCOC(=O)c1c(C)n(C)c2ccc(O)c(CN3CCN(C)CC3)c12 do in these assays?
NALP3 yeast inh: inactive; PfHsp90 yeast 2: inactive; tim10-1 inh: inactive; tim23-1 inh: inactive; SKKanGAS inh: inactive; TIM10 inh: inactive

What do the screens show for `COC(=O)CN1C(=O)N/C(=C/c2ccc(OC)cc2)C1=O`?
NALP3 yeast inh: inactive; PfHsp90 yeast 2: inactive; tim10-1 inh: inactive; tim23-1 inh: inactive; SKKanGAS inh: inactive; TIM10 inh: inactive

What do the screens show for `COC(=O)Nc1ccc(N2CCOCC2)c(S(=O)(=O)N2CCOCC2)c1`?
NALP3 yeast inh: inactive; PfHsp90 yeast 2: inactive; tim10-1 inh: inactive; tim23-1 inh: inactive; SKKanGAS inh: inactive; TIM10 inh: inactive

How did COc1ccc(S(=O)(=O)n2ccc(-c3cnc(-c4ccccc4)s3)n2)cc1 do in these assays?
NALP3 yeast inh: inactive; PfHsp90 yeast 2: inactive; tim10-1 inh: inactive; tim23-1 inh: inactive; SKKanGAS inh: inactive; TIM10 inh: inactive

Results for CC(C)n1nc(C(=O)Nc2nnc(C3CC3)s2)c2ccccc2c1=O ?
NALP3 yeast inh: inactive; PfHsp90 yeast 2: inactive; tim10-1 inh: inactive; tim23-1 inh: inactive; SKKanGAS inh: inactive; TIM10 inh: inactive

Results for OCCN1CCN(CC(O)COc2ccc(C34CC5CC(CC(C5)C3)C4)cc2)CC1 (stereo unspecified) ?
NALP3 yeast inh: inactive; PfHsp90 yeast 2: inactive; tim10-1 inh: inactive; tim23-1 inh: inactive; SKKanGAS inh: inactive; TIM10 inh: inactive

How did COc1ccc(-c2coc3cc(O)cc(O)c3c2=O)cc1 do in these assays?
NALP3 yeast inh: inactive; PfHsp90 yeast 2: inactive; tim10-1 inh: 53.0; tim23-1 inh: 68.5; SKKanGAS inh: inactive; TIM10 inh: inactive; tim10-1 confirm: 37.0; tim23-1 conf: 63.5

How did CN(C)CCC(=O)N1c2ccccc2Sc2ccc(C(F)(F)F)cc21 do in these assays?
NALP3 yeast inh: inactive; PfHsp90 yeast 2: inactive; tim10-1 inh: inactive; tim23-1 inh: inactive; SKKanGAS inh: inactive; TIM10 inh: inactive

What do the screens show for `Cc1ccc(-c2csc(NC(=O)c3cccc(S(=O)(=O)N4CCN(C)CC4)c3)n2)cc1`?
NALP3 yeast inh: inactive; PfHsp90 yeast 2: inactive; tim10-1 inh: inactive; tim23-1 inh: inactive; SKKanGAS inh: inactive; TIM10 inh: inactive

What do the screens show for `O=[N+]([O-])c1ccc(N2CCN(c3ccccc3)CC2)nc1`?
NALP3 yeast inh: inactive; PfHsp90 yeast 2: inactive; tim10-1 inh: inactive; tim23-1 inh: inactive; SKKanGAS inh: inactive; TIM10 inh: inactive

What do the screens show for `COc1ccc(C(=O)NC(=S)NCc2ccco2)cc1Br`?
NALP3 yeast inh: inactive; PfHsp90 yeast 2: inactive; tim10-1 inh: 46; tim23-1 inh: 54; SKKanGAS inh: inactive; TIM10 inh: inactive; tim10-1 confirm: 38; tim23-1 conf: 53

What do the screens show for `N#C/C(=C\c1cccnc1)C(=O)NC1CCCCC1`?
NALP3 yeast inh: inactive; PfHsp90 yeast 2: inactive; tim10-1 inh: 58; tim23-1 inh: 70; SKKanGAS inh: inactive; TIM10 inh: 65; tim10-1 confirm: 41; TIM10 conf: inactive; tim23-1 conf: 70

What do the screens show for `COc1ccc(CNc2ccc3c(c2)ncn3-c2ccccc2OC)cc1`?
NALP3 yeast inh: inactive; PfHsp90 yeast 2: inactive; tim10-1 inh: 53; tim23-1 inh: 61; SKKanGAS inh: inactive; TIM10 inh: 64; tim10-1 confirm: inactive; TIM10 conf: 62; tim23-1 conf: 71

How did CCOC(=O)CSC1=NC(=O)/C(=C/c2ccc(OC)cc2)S1 do in these assays?
NALP3 yeast inh: inactive; PfHsp90 yeast 2: inactive; tim10-1 inh: 40; tim23-1 inh: 90; SKKanGAS inh: inactive; TIM10 inh: 59; tim10-1 confirm: 70; TIM10 conf: inactive; tim23-1 conf: 39

How did Cc1cccc(C2=NN(c3ccc(Br)cc3)[C@@H](C(=O)N3CCOC3=O)[C@@H]2c2ccc(Cl)cc2)c1 do in these assays?
PfHsp90 yeast 2: inactive; tim10-1 inh: inactive; tim23-1 inh: inactive; TIM10 inh: inactive

Results for O=C(Nc1ncc(Cc2cccc(Cl)c2)s1)c1cccs1 ?
NALP3 yeast inh: inactive; PfHsp90 yeast 2: inactive; tim10-1 inh: 43; tim23-1 inh: 67; SKKanGAS inh: 95; TIM10 inh: 67; tim10-1 confirm: 38; TIM10 conf: inactive; tim23-1 conf: 55

Results for CN(C)c1cccc(C(=O)OCC(=O)N(C)c2ccccc2)c1 ?
NALP3 yeast inh: inactive; PfHsp90 yeast 2: inactive; tim10-1 inh: 48.2; tim23-1 inh: 52.2; SKKanGAS inh: inactive; TIM10 inh: inactive; tim10-1 confirm: 47.8; tim23-1 conf: 49.7

How did C[n+]1c(/C=C/c2ccc(O)cc2)ccc2ccccc21 do in these assays?
NALP3 yeast inh: inactive; PfHsp90 yeast 2: inactive; tim10-1 inh: inactive; tim23-1 inh: inactive; SKKanGAS inh: inactive; TIM10 inh: inactive

Results for O=C1c2ccc([N+](=O)[O-])cc2S(=O)(=O)N1Cc1ccccc1 ?
NALP3 yeast inh: inactive; PfHsp90 yeast 2: inactive; tim10-1 inh: 72.2; tim23-1 inh: 75.8; SKKanGAS inh: inactive; TIM10 inh: 52.7; tim10-1 confirm: 69.0; TIM10 conf: 42.8; tim23-1 conf: 85.5

What do the screens show for `CCOC(=O)C1=C(C)N=C2SC(C(=O)OC)=CC(=O)N2C1c1ccc(F)cc1` (stereo unspecified)?
NALP3 yeast inh: inactive; PfHsp90 yeast 2: inactive; tim10-1 inh: 75; tim23-1 inh: 86; SKKanGAS inh: inactive; TIM10 inh: 77; tim10-1 confirm: 81; TIM10 conf: 84; tim23-1 conf: 78

How did O=C(OCC(=O)C12CC3CC(CC(C3)C1)C2)c1ccc(O)cc1O do in these assays?
NALP3 yeast inh: inactive; PfHsp90 yeast 2: 101; tim10-1 inh: 53; tim23-1 inh: 76; SKKanGAS inh: inactive; TIM10 inh: inactive; tim10-1 confirm: inactive; tim23-1 conf: 62

How did O=C(NC(=O)c1ccccc1F)OCc1ccc(Cl)cc1Cl do in these assays?
NALP3 yeast inh: inactive; PfHsp90 yeast 2: inactive; tim10-1 inh: 46; tim23-1 inh: 50; SKKanGAS inh: inactive; TIM10 inh: inactive; tim10-1 confirm: inactive; tim23-1 conf: 45
